Records with an inconclusive call do not appear. Where a call stands in place of a potency, no number is given. More than one record can exist for a structure, and the calls need not agree. Calls of active or inactive are those of the source. Calls follow the shape of the dose curve; as a rule, active = well fitted inhibition curve with a large enough effect in the repeat runs; inconclusive = weak or mixed curves, or effect the other way; inactive = no such curve, though single readings can be large or run the other way.
target: Nuclear receptor subfamily 1 group I member 3 (Homo sapiens) (UniProt Q14994); assay: qHTS assay to identify small molecule antagonists of the constitutive androstane receptor (CAR) signaling pathway (AID 1224838); settings: HepG2-CYP2B6-hCAR luciferase, CITCO-stimulated, 24 h; series mostly up to 92.4 µM;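 also: HepG2 cells stably expressing hCAR with CYP2B6 luciferase reporter stimulated by CITCO; nearly all actives have a fitted effect of over 40% in size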
Text: U.S. Tox21 Program National Center for Advancing Translational Sciences [NCATS] NIH Chemical Genomics Center [NCGC] U.S. Environmental Protection Agency [EPA] National Institutes of Environmental Health Sciences [NIEHS] National Toxicology Program [NTP] U.S. Food and Drug Administration [FDA] Tox21 Assay Overview: The constitutive androstane receptor (CAR) is a nuclear receptor which regulates multiple drug metabolizing enzymes (DMEs) and transporters. Activating CAR will generally increase the transcription and subsequent translation of CYP2B6 and CYP3A4. These two DMEs represent about 50% of the drug metabolizing potential in the body. When CAR is deactivated, the metabolizing potential in the body will decrease, subsequently increasing the toxicity in the body or lowering the therapeutic potential of a pro-drug. Recently, there have also been studies performed indicating CARs role in energy metabolism and cancer therapy. Therefore, inhibiting CARs activity could have a potential effect on diabetes and cancer. Identifying environmental toxins and compounds which modulate CAR, through the use of the Tox21 10K compound collection, will be an important step in determining the toxicity and potential therapeutic effects these factors will have on the human body.
Tox21 Assay Protocol Summary: A double-stable (hCAR and CYP2B6-2.2kb) transfected cell line, derived from human hepatoma (HepG2) cells, was utilized for the duration of the quantitative high-throughput screens. The HepG2-CYP2B6-hCAR cells suspended in DMEM culture medium supplemented with 10% FBS, 5 ug/mL blasticidin, 0.5 mg/mL geneticin, 100 U/mL penicillin and 100 ug/mL streptomycin were dispensed at 2500 cells/4 uL/well in 1536-well white solid bottom plates using a Multidrop Combi. After the assay plates were incubated at 37 C/5% CO2 for 4 hrs, 23 nL of compounds at 15 concentrations (from 5-48 columns) or positive control (from 1 to 4 columns) were transferred to the assay plates using a Pintool station. One uL of CITCO, was added using a Flying Reagent Dispenser to generate a final concentration of 50 nM CITCO inside each well. After a 24 hr incubation period at 37 C/5% CO2, four uL of ONE-Glo reagent was added into the assay plates using a Flying Reagent Dispenser. After a 30 min incubation period at room temperature, the luminescence intensity in the assay plates was measured using a ViewLux plate reader.
Potency is read from the fitted curve at half-maximal effect.

Sequence of Nuclear receptor subfamily 1 group I member 3 (Homo sapiens) (Q14994 whole entry, looked up): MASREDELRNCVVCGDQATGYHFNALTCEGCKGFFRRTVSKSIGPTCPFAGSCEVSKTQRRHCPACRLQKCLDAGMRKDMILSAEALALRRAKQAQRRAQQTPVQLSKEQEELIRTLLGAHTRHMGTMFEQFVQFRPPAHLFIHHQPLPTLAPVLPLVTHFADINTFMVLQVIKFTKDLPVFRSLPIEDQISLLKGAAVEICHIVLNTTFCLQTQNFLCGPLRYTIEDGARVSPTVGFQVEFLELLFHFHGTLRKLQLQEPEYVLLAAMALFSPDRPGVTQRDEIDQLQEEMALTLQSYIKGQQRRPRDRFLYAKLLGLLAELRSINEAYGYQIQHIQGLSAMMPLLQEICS

| Structure (SMILES) | Potency |
| --- | --- |
| [O-][Cl+2]([O-])O | inactive |
| Cc1cc(-c2cc(C)c(N)c(C)c2)cc(C)c1N | inactive |
| CCCCN(CCCC)SN(C)C(=O)Oc1cccc2c1OC(C)(C)C2 | inactive |
| Nc1ccc(Oc2ccc(N)cc2)cc1 | inactive |
| O=c1[nH]c(=O)[nH]c(=O)[nH]1 | inactive |
| Cc1ccc(N)cc1N | inactive |
| CC(C)=C[C@@H]1[C@@H](C(=O)OCc2coc(Cc3ccccc3)c2)C1(C)C | inactive |
| CN(C)N=O | inactive |
| CC(C)(C)C(O)(CCc1ccc(Cl)cc1)Cn1cncn1 (stereo not given) | inactive |
| Nc1ccc(Cc2ccc(N)cc2)cc1 | inactive |
| [N-]=[N+]=[N-] | inactive |
| Clc1ccccc1Cl | inactive |
| CC1C=[C-]C=C1.[C-]#[O+].[C-]#[O+].[C-]#[O+].[Mn] | inactive |
| CCC12COCN1COC2 | inactive |
| c1ccc2c(c1)oc1ccccc12 | inactive |
| O=c1[nH]c2ccccc2c(=O)o1 | inactive |
| CC(C)NC(=O)N1CC(=O)N(c2cc(Cl)cc(Cl)c2)C1=O | inactive |
| CCC[N+](=O)[O-] | 8.48 µM (active) and inactive |
| O=C(NC(=O)c1c(F)cccc1F)Nc1cc(Cl)c(OC(F)(F)C(F)C(F)(F)F)cc1Cl (stereo not given) | inactive |
| CC(Br)C(=O)O (stereo not given) | inactive |

| Structure (SMILES) | Potency |
| --- | --- |
| CC(C)(Cl)Cl | inactive |
| C#CC(C)(C)NC(=O)c1cc(Cl)cc(Cl)c1 | inactive |
| CCOP(=S)(OCC)SCCSCC | inactive |
| Oc1ccccc1Cl | inactive |
| OCCN(CCO)CCO | inactive |
| CC(C)(C)OOC(=O)c1ccccc1 | inactive |
| CCOP(OCC)OCC | inactive |
| COC(=O)c1ccccc1C(=O)OC | inactive |
| CCCCCOC(=O)c1ccccc1C(=O)OCCCCC | inactive |
| CCOP(=S)(OCC)Oc1cnc2ccccc2n1 | inactive |
| CCCC1COC(Cn2cncn2)(c2ccc(Cl)cc2Cl)O1 (stereo not given) | inactive |
| c1ccc2c(c1)Oc1ccccc1O2 | inactive |
| ClCCBr | inactive |
| Clc1cccc(Cl)c1Cl | inactive |
| O=C1CCCN1 | inactive |
| CN(C)CCO | inactive |
| CC(C)C1(C)N=C(c2nc3ccccc3cc2C(=O)O)NC1=O (stereo not given) | inactive |
| COCCl | inactive |
| COP(N)(=O)SC (stereo not given) | inactive |
| Clc1ccc(Cl)cc1 | inactive |

Reference: PubChem BioAssay (Tox21)
